# Compound activity deposited in PubChem BioAssay by National Center for Advancing Translational Sciences (NCATS).
# D3 ag: qHTS of D3 Dopamine Receptor Agonist: qHTS; AID 652048, 2013; max activation, %; D(3) dopamine receptor (Homo sapiens), P35462; 410,000 compounds, 0.58% hits; D3R DiscoveRx beta-arrestin cells, luminescence, 90 min; in the data active means max activation above about 30%; further: 0% is about no effect
# Target sequence (P35462 whole entry, looked up): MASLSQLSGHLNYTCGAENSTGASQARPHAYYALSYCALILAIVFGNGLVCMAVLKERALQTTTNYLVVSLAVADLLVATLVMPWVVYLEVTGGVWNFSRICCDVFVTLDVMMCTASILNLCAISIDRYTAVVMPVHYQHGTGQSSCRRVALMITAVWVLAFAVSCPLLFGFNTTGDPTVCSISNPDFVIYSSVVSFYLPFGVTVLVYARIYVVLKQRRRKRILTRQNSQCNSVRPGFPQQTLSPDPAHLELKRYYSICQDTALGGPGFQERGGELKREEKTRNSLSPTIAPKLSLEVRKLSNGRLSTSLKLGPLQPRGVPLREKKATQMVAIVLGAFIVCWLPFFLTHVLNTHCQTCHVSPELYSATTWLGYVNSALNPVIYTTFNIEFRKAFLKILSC
#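 Cells at 1500/well, incubated overnight, then treated with pinned compounds (dopamine as control) for 90 min at 37 degrees C. DiscoveRx reagent added for 30 - 60 minutes at room temperature; luminescence read.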
# SW480 rerep: A quantitative high throughput screen for small molecules that induce DNA re-replication in SW480 colon adenocarcinoma cells; SW480 DNA re-replication, Hoechst DNA content imaging, 48 h; Potency, µM (series often up to 46.1 µM), for inactives: at the highest dose re-replication activation, hits mostly activators; 340,000 compounds, 1.8% hits; further: potency means the concentration at half of the fitted maximal effect; % of control where 0% means no effect; nearly all actives have a fitted effect of over 55% in size
#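 Image-based DNA-content assay: after two days of treatment, nuclei were labelled with the DNA dye Hoechst and imaged, and hits were compounds raising the count of nuclei showing high fluorescence intensity.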
# DRD3 antagonist: qHTS of D3 Dopamine Receptor Antagonist: qHTS. D(3) dopamine receptor (Homo sapiens), P35462. AID 652054, 2013. 360,000 compounds, 2.5% hits. D3R cells, DiscoveRx beta-arrestin luminescence, antagonist mode; hits give low values. max response, negative = inhibition, %; in the data active means max response below about -50%; inconclusive means no clear call, values can overlap the other calls; further: on the % scale 0 is the no-effect control and ±100 the full control effect
#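 Cells plated overnight at 1500 cells/well, then exposed to library compounds with dopamine controls for 90 minutes at 37 degrees C. DiscoveRx reagent added for 30–60 minutes at room temperature; luminescence read, quantitative HTS format.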
# KB-3-1 cytotox: qHTS assay for MDR1-selective chemotherapeutics: Primary screen using the parental adenocarcinoma cell KB-3-1; KB-3-1 viability, CellTiter-Glo ATP luminescence, 72 h; Potency, µM (series often up to 46.1 µM), usual class: cytotoxic; 400,000 compounds, 1.4% hits; further: potency means the concentration at half of the fitted maximal effect; on the % scale 0 is the no-effect control and ±100 the full control effect; nearly all actives have a fitted effect of over 60% in size
#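 Luminescent ATP read-out (CellTiter-Glo) measures survival of drug-naive KB-3-1 cells after 72 h compound exposure at 37 °C. Titration series was screened from lowest to highest concentration, with DMSO vehicle plates as background controls.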
# MCF10A rereplic: A quantitative high throughput screen for small molecules that induce DNA re-replication in MCF 10a normal breast cells. AID 624296, 2012. Potency, µM (series often up to 46.1 µM), without a hit: at the highest dose activity, positive = re-replication, hits mostly activators. MCF 10A DNA re-replication, Hoechst nuclear intensity, 48 h. 350,000 compounds, 2.9% hits; further: potency means the concentration at half of the fitted maximal effect; % of control where 0% means no effect; nearly all actives have a fitted effect of over 50% in size
# KB-V1 MDR tox: qHTS assay for MDR1-selective chemotherapeutics: Primary screen using the drug-selected MDR subline cells KB-V1; 400,000 compounds, 3.4% hits; Potency, µM (titrated, usually from 46.1 µM), usual class: cytotoxic; KB-V1 MDR cells viability, CellTiter-Glo, 72 h; further: potency means the concentration at half of the fitted maximal effect; on the % scale 0 is the no-effect control and ±100 the full control effect; nearly all actives have a fitted effect of over 60% in size
#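 Readout: CellTiter-Glo luminescence, 10 min after addition. Cells: KB-V1 MDR subline, 72 h at 37 degrees C with compound. Analysis: corrected, normalized data fitted to concentration-effect curves.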
# Starred values were filed as active, the others as inactive; i = inactive; ? = inconclusive; · = no result given. Most compounds without a hit are left out; they make up all but 8.9% or so of the library. Unless noted, the call rests on the fitted dose curve; in most records, active means well fitted curve in the direction sought with a large enough effect; inconclusive means small, poorly fitted or top-dose-only effect, or another doubt; inactive means no such curve, though single readings can be large; an effect the other way counts as inactive or inconclusive.
SMILES,D3 ag,SW480 rerep,DRD3 antagonist,KB-3-1 cytotox,MCF10A rereplic,KB-V1 MDR tox
COc1cc(Cn2c(=O)oc3ccc(C)cc32)ccc1OCCC(C)C,2,·,·,i,·,?
COc1ccc(OC)c(CNC(=O)CN2CC(C)Sc3ccccc32)c1 (stereo not drawn),0,·,·,i,·,?
Cc1ccc(C(C#N)c2ccc3c(C(F)(F)F)cc(C(F)(F)F)nc3n2)cc1 (stereo not drawn),1,-9%,?,?,9%,?
CN(C)c1ccc(/C=C/c2sc3ccccc3[n+]2CCCCI)cc1,·,·,·,?,·,23µM*
O=C1CCCc2c1nc(-c1ccc([N+](=O)[O-])cc1)n2O,-20,34%,-6,i,23µM*,i
COc1ccc(C(=O)Nc2ccc(S(=O)(=O)Nc3nccnc3OC)cc2)cc1,-10,18%,?,?,7%,18µM*
Cc1ccc(-n2ncc(Br)c(Br)c2=O)cc1,-25,-19%,-76*,?,?,i
Cc1nn(C(C)(C)C)c(OC(=O)c2cccc(F)c2)c1Sc1ccccc1,-16,·,·,i,·,i
Nc1ccn(CC(=O)NCCNc2ccc([N+](=O)[O-])cn2)c(=O)n1,98*,-3%,7,i,-15%,i
O=C(c1cc(-c2ccc3c(c2)OCO3)on1)N1CCN(c2ccccc2)CC1,53*,0%,56,?,24%,?
CC(C)CCNC(=O)N1CCN(S(=O)(=O)c2ccc3c(ccn3C)c2)CC1,6,·,·,i,·,?
COc1ccc(-c2cc3nc(-c4ccccc4)cc(N4CCC5(CC4)OCCO5)n3n2)cc1,18,23µM*,21,i,20%,i
CON=C1C[C@]2(C[C@@H]3C[C@@H](C/C=C(\C)C[C@@H](C)/C=C/C=C4\CO[C@@H]5[C@H](O)C(C)=C[C@@H](C(=O)O3)[C@]45O)O2)O[C@H](/C(C)=C/C(C)C)[C@H]1C,12,·,·,·,·,·
CCOc1cc(C=C(C#N)C#N)ccc1Oc1ccc([N+](=O)[O-])cn1,4,17%,13,i,0%,i
COC(=O)C1=CN(C2CCCCC2)C=C(C(=O)OC)C1c1ccc2c(c1)OCO2,-3,7.3µM*,1,i,13µM*,i
COc1cccc(-c2csc(N3CCN(C(=S)Nc4ccccc4OC)CC3)n2)c1,8,-3%,7,i,8.2µM*,?
Cn1nnnc1SCC1=C(C(=O)O)N2C(=O)C(NC(=O)Cn3nc(C(F)F)cc3C3CC3)C2SC1 (stereo not drawn),4,2%,3,i,0.58µM*,?
CCCCCOC(=O)CSc1ncnc2sc3c(c12)CCC(C)C3 (stereo not drawn),-10,·,·,i,·,i
COc1ccc(C(=O)NCc2ccc3c(c2)CCN3C(C)=O)c(OC)c1,-7,·,·,·,·,·
c1ccc(OCCn2c(-c3ccco3)nc3ccccc32)cc1,13,10%,15,i,-1%,i
COc1ccccc1-c1cc(C(=O)Nc2c(C)n(C)n(-c3ccccc3)c2=O)no1,2,0%,-13,i,-6%,i
COc1ccc(CCNC(=O)Cn2c(=O)nc(-c3ccccc3)c3ccccc32)cc1OC,4,·,·,·,·,·
COc1ccc(N(CC(=O)Nc2ccccc2OC)S(=O)(=O)c2ccc(NC(C)=O)cc2)cc1,-15,18µM*,-24,21µM*,13µM*,?
COc1ccccc1NC(=O)CN1CCN(CC(=O)Nc2ccccc2F)CC1,4,-1%,2,i,6%,i
C=CCN1C(=O)C(O)(CC(=O)c2ccco2)c2cc(Br)ccc21 (stereo not drawn),-8,13µM*,-19,i,?,?
SMILES,D3 ag,SW480 rerep,DRD3 antagonist,KB-3-1 cytotox,MCF10A rereplic,KB-V1 MDR tox
O=C(Cn1ccn(-c2ccc(F)cc2)c(=O)c1=O)Nc1ccc(F)cc1,5,·,·,·,·,·
OC(CNC1CCCC1)COc1ccc(-c2ccccc2)cc1 (stereo not drawn),-28,?,-24,21µM*,?,?
CC(/C=C1\SC(=S)N(NC(=O)c2ccncc2)C1=O)=C\c1ccccc1,-6,6%,-11,i,0%,i
COC(=O)[C@@]12C[C@@H](CC(=O)NCCc3ccccc3OC)C(=O)N(Cc3cccc4ccccc34)C1=CCC(C)(C)C2,-8,·,-28,?,·,23µM*
O=C(Nc1nnc(S(=O)(=O)N2CCOCC2)s1)c1ccc(F)cc1,4,-14%,-3,i,13%,?
Cc1noc(C)c1CSCC(=O)N1CCN(c2ccc(F)cc2)CC1,-7,-12%,4,?,-1%,2.9µM*
CC(C)CCNC(=O)c1cn(C)c2ccc(S(=O)(=O)N3CCOCC3)cc2c1=O,15,·,·,i,·,i
CC(=O)Nc1ccc(Sc2ncccc2C(=O)Nc2cc(Cl)cc(Cl)c2)cn1,-33,9%,-52*,i,?,i
CCOc1cc(C(=S)N2CCCC2)ccc1OCC(=O)Nc1c(C)cc(C)cc1C,-17,-1%,-55*,i,-8%,?
Cc1ccc2nc(/C(C#N)=C/c3ccc(O)c(O)c3)[nH]c2c1,2,23µM*,?,?,?,i
O=C(Cc1cc2ccccc2o1)NCc1ccc(F)cc1,2,?,-22,i,12µM*,?
COc1cc2[nH]c(=O)n(CCCC(=O)N(C)Cc3ccccc3)c(=O)c2cc1OC,2,·,·,i,·,i
O=S(=O)(N/N=C1/CC(c2ccccc2)Oc2ccccc21)c1ccc(Br)cc1 (stereo not drawn),0,?,22,18µM*,10µM*,23µM*
Cc1ccc(S(=O)(=O)N(C)C[C@@H]2OCc3ccccc3-c3c(n(C)c4ccccc34)C(=O)N([C@H](C)CO)C[C@@H]2C)cc1,13,·,12,?,·,?
O=[N+]([O-])c1ccc(SNc2ccccc2)c([N+](=O)[O-])c1,-13,-2%,-18,i,27%,23µM*
COCCCNC(=S)N1CCN(c2nc(-c3ccccc3)cs2)CC1,5,-2%,35,i,15µM*,i
CCCc1nc2ccc(C)cn2c1Cc1cccc(F)c1,-4,·,5,i,·,i
CC(N)c1csc(Nc2ccc(C(=O)c3ccccc3)cc2)n1 (stereo not drawn),2,·,8,i,·,i
Cc1cc(C)c2oc(-c3cccc(NC(=O)COc4ccc(Cl)cc4C)c3C)nc2c1,·,·,·,?,·,i
CN(Cc1nc(-c2ccccn2)no1)S(=O)(=O)c1ccccc1,3,-1%,-9,i,-3%,i
CCOC(=O)CC/C(=N\NC(N)=O)c1ccc(OC)c(Cl)c1,4,-4%,-17,i,-2%,8.2µM*
O=S(=O)(NCCc1nnc2ccc(SCc3cccc(Cl)c3)nn12)c1ccccc1,3,·,·,i,·,i
